Source: PubChem BioAssay (several laboratories)
PTPN22 inh 2: blocks human PTPN22 phosphatase activity; inhibition, % at 2 µM; Q9Y2R2; 96,000 tested, 0.21% active; recombinant LYP catalytic domain, DiFMUP fluorescence;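 active = inhibition at 2 µM at or above a set limit, the screen mean plus 3 SD, cut at about 24% in these data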;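 note: 0% = DMSO with enzyme and 100% = enzyme fully blocked by orthovanadate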
S1P2 agonist: agonists of human S1P2 receptor; O95136; activation, % at 4.5 µM; AID 729; 97,000 tested, 0.46% active; S1P2-expressing cell line, agonist reporter read-out; in the data active = activation above about 16%;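 note: 0% = vehicle low control and 100% = maximal reference agonist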
LYP act: activators of human LYP (PTPN22) phosphatase | Q9Y2R2 | recombinant LYP, DiFMUP fluorescence; 0 = plate median, 100 = signal doubled | activation, % at 2 µM | 96,000 tested, 0.11% active | AID 697;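 active = activation at 2 µM above a set limit, the mean plus 5 SD, cut at about 37% in these data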
GALR2 blocker: antagonists of human galanin receptor 2 (GALR2); GALR2-expressing cells, antagonist mode; 140,000 tested, 0.39% active; O43603; inhibition, % at 4 µM; in the data active = inhibition above about 27%;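 note: cells stimulated with galanin 1-16 at roughly its EC80; 0% = agonist challenge control and 100% = basal control without agonist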
Target sequence (O43603 whole entry, looked up): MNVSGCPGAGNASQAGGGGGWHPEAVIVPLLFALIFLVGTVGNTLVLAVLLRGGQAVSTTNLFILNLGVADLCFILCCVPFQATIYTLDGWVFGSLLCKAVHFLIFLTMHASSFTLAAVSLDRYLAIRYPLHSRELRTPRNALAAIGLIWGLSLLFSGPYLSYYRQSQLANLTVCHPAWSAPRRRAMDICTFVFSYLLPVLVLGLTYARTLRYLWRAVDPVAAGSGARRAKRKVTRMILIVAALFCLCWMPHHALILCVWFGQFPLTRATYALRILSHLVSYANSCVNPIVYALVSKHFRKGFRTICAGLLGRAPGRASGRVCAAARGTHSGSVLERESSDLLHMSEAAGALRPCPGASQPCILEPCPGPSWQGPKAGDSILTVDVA
S1P2 blocker: antagonists of human S1P2 receptor | O95136 | cell-based S1P2 antagonist assay, inhibition at 5 uM | inhibition, % at 5 µM | 97,000 tested, 0.21% active | AID 736; in the data active = inhibition above about 45%;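 note: CRE beta-lactamase reporter cells expressing human S1P2 stimulated with S1P; 0% = agonist at EC80 alone and 100% = agonist plus reference antagonist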
GALR2 ag: activates the human galanin receptor 2. O43603. GALR2-expressing cells, agonist activation read-out. activation, % (test concentration not listed). 140,000 tested, 0.48% active. AID 803; in the data active = activation above about 5%, passing the limit was not always enough;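 note: 0% = vehicle buffer wells and 100% = reference agonist at full effect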
Numbers without * were called inactive; i = inactive; · = no result given. Only some compounds are listed: those with a hit (about 1.3% of all), similar ones and a draw of the others.

SMILES | PTPN22 inh 2 | S1P2 agonist | LYP act | GALR2 blocker | S1P2 blocker | GALR2 ag
C=CCNC(=S)NNC(=O)c1cccn(Cc2cccc(Cl)c2)c1=O | 56* | -3 | -55 | -8 | -16 | -1
CCc1nnc(NC(=O)c2c(C)nn(-c3ccccc3)c2Cl)s1 | -1 | 0 | -3 | -2 | 5 | -1
CSc1ccc(S(=O)(=O)NCCSc2ccccn2)cc1 | 10 | -10 | -7 | 2 | -27 | -2
Cc1ccc(S(=O)(=O)O/N=C2\CCCc3ccccc32)cc1 | -4 | -6 | 5 | 5 | 2 | -6
COc1ccc(/C=N/NC(=O)c2nc(-c3ccccc3)cc(-c3ccccc3)n2)cc1 | 10 | -17 | -9 | -7 | 54* | -4
CN1CCn2c1nc(N1CCOCC1)nc2=O | 31* | -1 | -33 | 6 | -10 | -5
NC(=O)c1ccc(NC(=O)C2CCCO2)cc1 (stereo not given) | 4 | 219* | -2 | -2 | 6 | -3
CCCCC(=O)Nc1cccc(C(=O)N/N=C/c2ccc(OC)cc2OC)c1 | · | · | · | 5 | · | -1
Cc1ccccc1-c1cc(C(=O)Nc2sc(C)c(C)c2C(N)=O)c2ccccc2n1 | -1 | 17* | -1 | 12 | -41 | 0
O=C1c2cc([N+](=O)[O-])cc3cc([N+](=O)[O-])cc(c23)C(=O)N1c1ccccn1 | · | · | · | 20 | · | -1
CS(=O)c1nc(-c2ccc(Br)cc2)cc(-c2ccccc2)c1C#N (stereo not given) | · | · | · | 57* | · | 6.2*
COC(=O)C1=CN(C)C=C(C(=O)OC)C1c1ccc(O)c(OC)c1 | 3 | -6 | -4 | -2 | 0 | 0
O=C(CCC1CCCC1)Nc1ccc([N+](=O)[O-])cn1 | · | · | · | 5 | · | -1
Cc1cc(-c2nnc(SCC(=O)c3ccc(F)cc3)o2)no1 | · | · | · | 4 | · | 0
CC(C)c1ccc(-c2nn(-c3ccccc3)cc2C2C(C#N)=C(N)OC3=C2C(=O)CC(C)(C)C3)cc1 (stereo not given) | 16 | -5 | -13 | 9 | -14 | -1
CS(=O)(=O)c1nc(-c2cccs2)cc(C(F)(F)F)n1 | 2 | -1 | 0 | 38* | 29 | 2
CN(C)c1ccc(/C=C/C(O)=C2/C(=O)N(C)C3(C)CC2c2ccccc2O3)cc1 (stereo not given) | -1 | -2 | -1 | 8 | 69* | 4
O=C(CNC(=O)C(c1ccccc1)c1ccccc1)OCC(=O)c1cccs1 | · | · | · | -1 | · | 0
NS(=O)(=O)c1ccc(N2N=C(c3ccc(Br)cc3)CC2c2ccc(F)cc2)cc1 (stereo not given) | 14 | 161* | -10 | -38 | -115 | 156*
CS(=O)(=O)c1ccc2nc(NC(=O)Nc3cccc(Cl)c3)sc2c1 | 11 | -10 | -8 | 4 | 47* | 0
CNC(=O)COC(=O)c1cc2c(C)nn(-c3ccc(F)cc3)c2s1 | 1 | 1 | -4 | 9 | -14 | -4
CCOC(=O)c1sc(C)c2c1NC1(CCCCC1)NC2=O | -8 | 17* | 6 | -2 | -45 | 19*
Cc1ccc(S(=O)(=O)c2cc3c(=O)n4ccccc4nc3n(CC3CCCO3)c2=N)cc1 (stereo not given) | 2 | -1 | -2 | 7 | -38 | -3
CCCSc1nc2c(cnn2-c2ccccc2)c(=O)[nH]1 | · | · | · | 8 | · | -1
CN1C(=O)CSc2ccc(NC(=O)Nc3ccccn3)cc21 | 4 | -12 | -5 | -12 | 51* | 0
SMILES | PTPN22 inh 2 | S1P2 agonist | LYP act | GALR2 blocker | S1P2 blocker | GALR2 ag
Cc1ccc2nc(-c3sc4nc(C)ccc4c3N)[nH]c2c1 | -3 | -3 | 0 | 24 | -21 | 1
Cc1ccc(/C=C2/NC(=O)N(Cc3ccc(Br)cc3)C2=O)o1 | · | · | · | 22 | · | 6.1*
Cc1cc(SCC(=O)c2cccs2)n2nc(C)c(-c3ccc(Cl)cc3)c2n1 | · | · | · | 10 | · | -1
COc1ccc2[nH]c(=O)c(CN(C(=O)c3ccccn3)C3CCCCC3)cc2c1 | 4 | -1 | -4 | -11 | -33 | 0
O=C(O)CCCN1C(=O)/C(=C/c2ccc(-c3nc4ccccc4s3)o2)SC1=S | 41* | -7 | -38 | -13 | 9 | -4
CCn1c(=O)c(C(=O)Nc2nc3ccccc3[nH]2)c(O)c2ccccc21 | -4 | 4 | 4 | 2 | 79* | 1
Fc1ccc(C2CC(c3ccco3)=NN2c2ccccc2)cc1 (stereo not given) | -10 | 5 | 13 | -6 | -2 | 6
Cc1cc(NCCCn2ccnc2)n2nc(-c3ccc(F)cc3)cc2n1 | -2 | -3 | -1 | 4 | -1 | -2
[O-][N+]1=c2ccc(Nc3ccccc3)cc2=NC12CCCCC2 | 4 | -11 | -4 | 12 | 48* | -3
CC(C)(C)C1=C(C#N)C(c2ccc3c(c2)OCO3)C(C#N)=C(N)O1 (stereo not given) | -22 | -4 | 22 | 1 | 4 | -1
Cc1ccc(NC(=O)/C(=C\c2ccc3c(c2)OCO3)NC(=O)c2ccco2)cc1 | 9 | -8 | -6 | 0 | 1 | -3
O=[N+]([O-])c1c(NCCCO)cc(Sc2ccc(Cl)cc2)c2nonc12 | · | · | · | 8 | · | 5.0*
O=C(CCc1ccccc1)Nc1ncn[nH]1 | -7 | -4 | 6 | 0 | 3 | -3
CCOC(=O)c1cc2c(=O)n3ccccc3nc2n(CC2CCCO2)c1=NC(C)=O (stereo not given) | 0 | 26* | -1 | -20 | -46 | 24*
CCOC(=O)c1ccc(NC(=O)c2ccccc2[N+](=O)[O-])cc1 | · | · | · | 0 | · | -1
CCCn1c(C)cc(C(=O)COC(=O)c2cc(S(=O)(=O)NCC(C)C)c(Cl)cc2Cl)c1C | -2 | 29* | 3 | -11 | -6 | -1
COc1cccc(-c2cc(C(=O)Nc3cc(C)on3)no2)c1 | -2 | -5 | 1 | -6 | 8 | 6.2*
CCCCCCCCCCCCCCCC[n+]1cccc2ccccc21 | · | · | · | 11 | · | -2
Cn1c(=N)c(S(=O)(=O)c2ccccc2)cc2c(=O)n3ccccc3nc21 | 6 | 22* | -2 | -9 | -57 | 3
COc1ccccc1-c1cnnc(N/N=C/c2ccc(-c3cccc(Br)c3)o2)n1 | 31* | -5 | -31 | 5 | -9 | -2
CCOc1ccc(Br)cc1S(=O)(=O)Nc1ccc(C(=O)Nc2ccc(C)cc2)cc1 | · | · | · | 6 | · | -2
O=C(Nc1cccc(NC(=S)NC(=O)c2cccs2)c1)c1ccccc1 | · | · | · | -8 | · | -1
COc1ccccc1OCC(=O)c1[nH]c(C)c(C(C)=O)c1C | 3 | -3 | -3 | -1 | 51* | -2
Cc1cc(/C=C2/SC(=S)N(c3cccc(C(F)(F)F)c3)C2=O)c(C)n1-c1cccnc1 | 14 | -5 | -9 | 35* | 82* | -3
N=c1c(C(=O)NCc2ccccc2)cc2c(=O)n3ccccc3nc2n1Cc1ccco1 | 9 | 7 | -8 | -5 | -2 | 3
O=C(c1cc(NC(=O)C23CC4CC(CC(C4)C2)C3)cc(NC(=O)C23CC4CC(CC(C4)C2)C3)c1)N1CCCCC1 | 21 | -11 | -22 | 13 | 74* | -2
CCC(C)c1ccccc1NC(=O)COC(=O)c1ccc2[nH]c3c(c2c1)CCCC3 (stereo not given) | · | · | · | -13 | · | 0
CCn1c(C)nc2cc(C(=O)OC(C(F)(F)C(F)F)C(F)(F)C(F)F)ccc21 | -1 | -9 | 3 | 7 | 70* | 0
